Laboratory results: PubChem BioAssay (NCATS)
Results filed as inconclusive are left out. Values without a mark were called inactive. Active and inactive are the calls of the source. The call rests on the fitted dose curve; in most records, active means well fitted inhibition curve with a large enough effect; inconclusive means small, poorly fitted or top-dose-only effect; inactive means no such curve, though single readings can be large or run the other way. Non-standard residues stand in square brackets, D forms with d. Residues, ends and D or L forms follow the SMILES beside them.

Assay: BET inhibitor-based combinations targeting novel dependencies in MECOM-rearranged (r) AML: OCI-AML3 cell line (AID 2202232); further: nearly all actives have a fitted effect of over 35% in size
Details: CellTiter-Glo luminescence, 48 h; Potency: OCI-AML3 viability; series mostly up to 46 µM; viability (% of control): at the top concentration
Summary of the method: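 AML cell lines seeded at 500 cells/well, treated with 11-point dose curves for 48 h. Viability by CellTiter-Glo luminescence, normalised to DMSO and empty wells; activity expressed as AUC and per-cell-line Z-transformed AUC.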
Potency means the concentration at half of the fitted maximal effect.

Structure (SMILES) | Potency | viability (% of control)
COC1CCC(N2C(=O)CNc3ncc(-c4ccc(C(C)(C)O)nc4)nc32)CC1 (stereo not given) | 5250 nM (active) | 
N[C@@H]1CN(c2c(F)cc3c(=O)c(C(=O)O)cn([C@@H]4C[C@@H]4F)c3c2Cl)CC12CC2 |  | 100%
C[C@H]1O[C@H](O[C@H]2[C@H](O)[C@@H](O)[C@@H](O[C@H]3[C@H](O)[C@@H](O)C(O)O[C@@H]3CO)O[C@@H]2CO)[C@H](O)[C@@H](O)[C@@H]1N[C@H]1C=C(CO)[C@@H](O)[C@H](O)[C@H]1O (stereo not given in full) |  | 110%
CC(C)C[C@@H]1NC(=O)[C@@H](C(C)C)NC(=O)[C@@H]2CCCN2C(=O)[C@@H](CC(=O)O)NC(=O)[C@@H](Cc2c[nH]c3ccccc23)NC1=O (cyclo(L[dW][dD]P[dV])) |  | 125%
Cc1cnc(NC(=O)c2cc(Oc3cnc(C(=O)N(C)C)nc3)c3cc(C)oc3c2)cn1 |  | 115%
CC(C)(CO)n1cc(C(=O)c2cncc(NC(=O)Cc3ccc(Cl)cn3)c2)c2cnc(N)nc21 |  | 113%
CN1CCC(c2c(O)cc(O)c3c(=O)cc(-c4ccccc4Cl)oc23)C1CO (stereo not given) | 742 nM (active) | 
CN[C@@H]1[C@@H](O)[C@@H](O[C@@H]2[C@@H](O)[C@H](O[C@H]3O[C@H](CN)[C@@H](O)[C@H](O)[C@H]3O)[C@@H](N)C[C@H]2NC(=O)C(O)CN)OC[C@]1(C)O (stereo not given in full) |  | 136%
CCCCCCCOc1ccc(CCC(N)(CO)CO)cc1C(F)(F)F | 16600 nM (active) | 
O=C(O)CNC(=O)c1nc(Cl)c2ccccc2c1O |  | 126%
CCOc1ccc(-n2c([C@@H](C)N(Cc3cccnc3)C(=O)Cc3ccc(F)c(C(F)(F)F)c3)nc3ncccc3c2=O)cc1 |  | 103%
COc1cccc2c1C(=O)c1c(O)c3c(c(O)c1C2=O)C[C@@](O)(/C(CO)=N/NC(=O)CCCCCN1C(=O)C=CC1=O)C[C@@H]3O[C@H]1C[C@H](N)[C@H](O)[C@H](C)O1 | 417 nM (active) | 
Cc1ccc(-n2[nH]c(C)c(N=Nc3cccc(-c4cccc(C(=O)O)c4)c3O)c2=O)cc1C |  | 103%
C[C@]12CC[C@H](O)CC1=CC[C@@H]1[C@@H]2CC[C@]2(C)C(c3cccnc3)=CC[C@@H]12 |  | 116% [at 15.6 µM]
CCCNC(=O)c1cn2ncnc(Nc3cc(C(=O)NC4CC4)ccc3C)c2c1C |  | 107%
CCOCOC[C@H](C[C@H](C)C(=O)NO)NC(=O)c1ccc(Oc2ccccc2)cc1 | 23500 nM (active) | 
COc1cc(/C=C/C(=O)CC(=O)/C=C/c2ccc(O)c(OC)c2)ccc1O | 8330 nM (active) | 
COc1ccc(N2C(=O)N(c3c(C)cccc3Cl)Cc3cnc(Nc4ccc(C5CCN(C)CC5)cc4OC)nc32)nc1 | 16600 nM (active) | 
COc1cc(Nc2cnc(C#N)c(O[C@H](C)CN(C)C)n2)ncc1-c1cnn(C)c1 | 1320 nM (active) | 
CNC1CCCN(c2c(F)cc3c(=O)c(C(=O)O)cn(C4CC4)c3c2OC)C1 (stereo not given) |  | 110%

Structure (SMILES) | Potency | viability (% of control)
CN(C)C(=O)COC(=O)Cc1ccc(OC(=O)c2ccc(N=C(N)N)cc2)cc1 |  | 108%
OC1CCC([C@H](O)C[C@H]2c3c(F)cccc3-c3cncn32)CC1 (stereo not given in full) |  | 125%
COc1nnc2ccc(N3CCC(c4ccc(OCCN5CCN(C)C(=O)[C@H]5C)cc4)CC3)nn12 | 41.7 nM (active) | 
CC[C@@]1(O)C(=O)OCc2c1cc1n(c2=O)Cc2c-1nc1ccccc1c2CCNC(C)C | 4.7 nM (active) | 
C/C(=N\NC(=S)N1CCC1)c1ccccn1 | 37.2 nM (active) | 
O=C(O)CCNc1cc(N2CCc3ccccc3CC2)nc(-c2cccnc2)n1 | 9340 nM (active) | 
C[C@@H](OC[C@@]1(c2ccccc2)CC[C@]2(CCC(=O)N2)CN1)c1cc(C(F)(F)F)cc(C(F)(F)F)c1 | 18600 nM (active) | 
CNCCCOc1cc(F)c(-c2c(Cl)nc3ncnn3c2N[C@@H](C)C(F)(F)F)c(F)c1 | 83.3 nM (active) | 
CC(=O)c1cc2c(o1)C(=O)c1ccccc1C2=O | 2630 nM (active) | 
COc1cc(N2CCN(C)CC2)ccc1Nc1ncc2c(n1)N(C)c1ccccc1C(=O)N2C | 2350 nM (active) | 
CC(C)(C)NC(=O)c1cncn1C1CCN(c2ccc(-c3nnc(C(F)(F)F)o3)cn2)CC1 | 1050 nM (active) | 
O=[N+]([O-])c1ccc(O)c2ncccc12 | 14800 nM (active) | 
COc1cc([C@@H]2c3cc4c(cc3[C@@H](O[C@@H]3O[C@@H]5CO[C@@H](c6cccs6)O[C@H]5[C@H](O)[C@H]3O)[C@H]3COC(=O)[C@H]23)OCO4)cc(OC)c1O | 263 nM (active) | 
CO[C@H]1/C=C\C=C(\C)C(=O)NC2=CC(=O)C(NCCN(C)C)=C(C[C@@H](C)C[C@H](OC)[C@H](O)[C@@H](C)/C=C(/C)[C@@H]1OC(N)=O)C2=O | 118 nM (active) | 
CC(C)(S)[C@@H](N)C(=O)O |  | 118% [at 5.12 µM]
Cc1nc2ccc(CN(C)c3ccc(C(=O)N[C@@H](CCC(=O)O)C(=O)O)s3)cc2c(=O)[nH]1 | 46.8 nM (active) | 
C[C@]12CCC3[C@@H](CC[C@H]4NC(=O)C=C[C@]34C)[C@@H]1CC[C@@H]2C(=O)Nc1cc(C(F)(F)F)ccc1C(F)(F)F (stereo not given in full) |  | 133%
CCCS(=O)(=O)c1nc(NC2CC2)cc(-c2ccc3c(ccn3C3CC(C)(C)NC(C)(C)C3)c2)n1 | 2780 nM (active) | 
CCCc1nc(C)c2c(=O)[nH]c(-c3cc(S(=O)(=O)N4CCN(CC)CC4)ccc3OCC)nn12 | 3720 nM (active) | 
CC1(C)O[C@@H]2C[C@H]3[C@@H]4C[C@H](F)C5=CC(=O)C=C[C@]5(C)[C@H]4[C@@H](O)C[C@]3(C)[C@]2(C(=O)CO)O1 |  | 126%
